# Source: article PMC7862700, “An all-to-all approach to the identification of sequence-specific readers for epigenetic DNA modifications on cytosine”
# Columns and labels:
# Assay in all cases: DAPPL (digital affinity profiling via proximity ligation, sequencing); 10 mM Tris-HCl pH 7.5, 50 mM NaCl, 1 mM DTT, 4% glycerol, room temperature, 30 min; GST-TFs on glutathione beads, 16-mer random dsDNA library, 0.1% formaldehyde crosslink after washing; high values mean tight binding
# FEV = molecular target: T1, FEV (Homo sapiens, UniProt Q99581 1-238); conditions: protein: recombinant; tags: N-terminal GST; dsDNA, one strand shown
# T1 sequence: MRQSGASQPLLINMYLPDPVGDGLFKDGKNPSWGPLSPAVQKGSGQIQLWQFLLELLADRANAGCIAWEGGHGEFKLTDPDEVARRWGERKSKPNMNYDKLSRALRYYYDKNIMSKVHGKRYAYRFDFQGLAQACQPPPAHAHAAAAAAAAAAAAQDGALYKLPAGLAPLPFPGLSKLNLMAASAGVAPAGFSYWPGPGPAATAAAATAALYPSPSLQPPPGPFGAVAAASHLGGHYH
# Method in brief: (§1)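 In yeast, human transcription factors were expressed with a GST fusion, then pulled down on glutathione beads and given DNA barcodes. Pooled with a tag-only sample, they were exposed to 200 nmole of a 16-mer random double-stranded DNA library (Tris/NaCl/DTT/glycerol buffer, room temperature, 30 min), washed, crosslinked with 0.1% formaldehyde, proximity-ligated using BsaI/T4 ligase for 1 h at 37 °C, PCR-amplified and read on an Illumina NextSeq500. Each hexamer's frequency of reads for a factor, divided by the matching frequency for the tag-only sample, gives the binding signal.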
# ETV5 = ETV5 (Homo sapiens, UniProt P41161 1-510); conditions: protein: recombinant; tags: N-terminal GST; dsDNA, one strand shown
# Method in brief: as §1
# HSF1 = HSF1 (Homo sapiens, UniProt Q00613 1-529); conditions: protein: recombinant; tags: N-terminal GST; chain copies: 3; dsDNA, one strand shown
# Method in brief: as §1
# SPIC = molecular target: T2, SPIC (Homo sapiens, UniProt Q8N5J4 1-248); conditions: protein: recombinant; tags: N-terminal GST; dsDNA, one strand shown
# T2 sequence: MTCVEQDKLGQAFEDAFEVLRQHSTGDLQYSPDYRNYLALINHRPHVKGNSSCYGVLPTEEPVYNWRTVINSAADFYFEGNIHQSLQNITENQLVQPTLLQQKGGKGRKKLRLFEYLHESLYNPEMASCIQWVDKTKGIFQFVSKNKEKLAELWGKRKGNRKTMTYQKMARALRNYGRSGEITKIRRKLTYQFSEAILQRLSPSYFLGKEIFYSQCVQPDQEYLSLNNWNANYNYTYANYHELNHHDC
# Method in brief: as §1
# ELF4 = ELF4 (Homo sapiens, UniProt Q99607 1-663); conditions: protein: recombinant; tags: N-terminal GST; dsDNA, one strand shown
# Method in brief: as §1
# ELK4 = molecular target: T3, ELK4 (Homo sapiens, UniProt P28324-2 1-405); conditions: protein: recombinant; tags: N-terminal GST; dsDNA, one strand shown
# T3 sequence: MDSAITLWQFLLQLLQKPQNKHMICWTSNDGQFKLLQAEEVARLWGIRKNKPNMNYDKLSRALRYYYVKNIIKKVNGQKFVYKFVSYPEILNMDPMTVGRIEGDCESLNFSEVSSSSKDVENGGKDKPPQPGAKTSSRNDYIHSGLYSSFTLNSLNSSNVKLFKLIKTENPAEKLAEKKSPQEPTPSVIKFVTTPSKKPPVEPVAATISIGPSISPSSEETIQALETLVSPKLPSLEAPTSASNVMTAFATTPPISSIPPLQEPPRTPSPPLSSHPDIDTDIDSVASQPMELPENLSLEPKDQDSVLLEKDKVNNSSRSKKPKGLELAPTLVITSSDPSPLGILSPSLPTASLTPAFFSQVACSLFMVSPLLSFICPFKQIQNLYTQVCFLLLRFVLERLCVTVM
# Method in brief: as §1
# ETV2 = molecular target: T4, ETV2 (Homo sapiens, UniProt O00321 1-342); conditions: protein: recombinant; tags: N-terminal GST; dsDNA, one strand shown
# T4 sequence: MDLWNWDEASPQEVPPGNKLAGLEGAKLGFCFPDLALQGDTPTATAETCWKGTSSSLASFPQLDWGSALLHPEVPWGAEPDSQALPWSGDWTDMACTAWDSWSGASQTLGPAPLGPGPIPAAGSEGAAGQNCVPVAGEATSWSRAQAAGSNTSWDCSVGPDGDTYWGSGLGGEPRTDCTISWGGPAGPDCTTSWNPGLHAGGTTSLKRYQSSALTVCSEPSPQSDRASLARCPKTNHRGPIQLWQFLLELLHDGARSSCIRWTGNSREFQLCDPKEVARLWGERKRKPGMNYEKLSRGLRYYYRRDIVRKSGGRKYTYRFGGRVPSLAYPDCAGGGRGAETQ
# Method in brief: as §1
# ELF3 = molecular target: T5, ELF3 (Homo sapiens, UniProt P78545 1-371); conditions: protein: recombinant; tags: N-terminal GST; dsDNA, one strand shown
# T5 sequence: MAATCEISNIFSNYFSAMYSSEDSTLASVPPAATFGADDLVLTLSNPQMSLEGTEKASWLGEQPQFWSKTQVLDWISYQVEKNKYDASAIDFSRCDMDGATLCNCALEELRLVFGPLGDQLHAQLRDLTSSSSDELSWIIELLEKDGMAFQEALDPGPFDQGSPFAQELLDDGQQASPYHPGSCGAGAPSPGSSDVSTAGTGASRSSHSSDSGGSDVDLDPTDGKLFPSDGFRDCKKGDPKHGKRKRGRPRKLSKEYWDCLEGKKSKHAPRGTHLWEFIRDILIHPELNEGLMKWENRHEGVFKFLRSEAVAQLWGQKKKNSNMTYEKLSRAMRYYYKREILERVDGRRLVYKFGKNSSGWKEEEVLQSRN
# Method in brief: as §1
# CRX = CRX (Homo sapiens, UniProt O43186 1-299); conditions: protein: recombinant; tags: N-terminal GST; dsDNA, one strand shown
# Method in brief: as §1
# ETV1 = ETV1 (Homo sapiens, UniProt P50549 1-477); conditions: protein: recombinant; tags: N-terminal GST; dsDNA, one strand shown
# Method in brief: as §1
# ERF = molecular target: T6, ERF (Homo sapiens, UniProt P50548 1-548); conditions: protein: recombinant; tags: N-terminal GST; dsDNA, one strand shown
# T6 sequence: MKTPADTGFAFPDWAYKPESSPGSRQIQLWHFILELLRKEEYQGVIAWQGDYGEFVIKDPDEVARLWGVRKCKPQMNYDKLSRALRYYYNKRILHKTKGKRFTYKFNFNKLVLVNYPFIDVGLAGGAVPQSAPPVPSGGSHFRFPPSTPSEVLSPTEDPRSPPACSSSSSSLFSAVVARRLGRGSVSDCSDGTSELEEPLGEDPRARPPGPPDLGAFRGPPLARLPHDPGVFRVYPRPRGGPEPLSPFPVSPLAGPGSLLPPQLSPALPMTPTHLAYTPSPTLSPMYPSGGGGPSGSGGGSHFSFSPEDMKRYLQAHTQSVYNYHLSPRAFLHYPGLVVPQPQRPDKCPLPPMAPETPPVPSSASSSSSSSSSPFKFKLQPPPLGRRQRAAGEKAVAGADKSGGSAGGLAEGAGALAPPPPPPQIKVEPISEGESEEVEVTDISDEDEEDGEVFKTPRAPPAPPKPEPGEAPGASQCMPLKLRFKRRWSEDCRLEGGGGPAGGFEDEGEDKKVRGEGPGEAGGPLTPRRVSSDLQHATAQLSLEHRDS
# Method in brief: as §1
# ETV3L = molecular target: T7, ETV3L (Homo sapiens, UniProt Q6ZN32 1-361); conditions: protein: recombinant; tags: N-terminal GST; dsDNA, one strand shown
# T7 sequence: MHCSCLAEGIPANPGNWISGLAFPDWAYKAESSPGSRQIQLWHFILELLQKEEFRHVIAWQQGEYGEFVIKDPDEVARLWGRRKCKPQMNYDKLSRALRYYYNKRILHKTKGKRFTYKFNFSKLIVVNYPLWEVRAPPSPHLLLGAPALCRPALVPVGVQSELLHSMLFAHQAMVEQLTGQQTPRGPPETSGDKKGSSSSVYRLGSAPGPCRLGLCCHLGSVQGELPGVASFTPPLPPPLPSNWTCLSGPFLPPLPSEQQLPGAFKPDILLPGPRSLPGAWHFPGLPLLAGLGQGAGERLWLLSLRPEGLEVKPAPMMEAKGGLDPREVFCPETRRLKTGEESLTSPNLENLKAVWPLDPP
# Method in brief: as §1
# ETS2 = molecular target: T8, ETS2 (Homo sapiens, UniProt P15036 1-469); conditions: protein: recombinant; tags: N-terminal GST; dsDNA, one strand shown
# T8 sequence: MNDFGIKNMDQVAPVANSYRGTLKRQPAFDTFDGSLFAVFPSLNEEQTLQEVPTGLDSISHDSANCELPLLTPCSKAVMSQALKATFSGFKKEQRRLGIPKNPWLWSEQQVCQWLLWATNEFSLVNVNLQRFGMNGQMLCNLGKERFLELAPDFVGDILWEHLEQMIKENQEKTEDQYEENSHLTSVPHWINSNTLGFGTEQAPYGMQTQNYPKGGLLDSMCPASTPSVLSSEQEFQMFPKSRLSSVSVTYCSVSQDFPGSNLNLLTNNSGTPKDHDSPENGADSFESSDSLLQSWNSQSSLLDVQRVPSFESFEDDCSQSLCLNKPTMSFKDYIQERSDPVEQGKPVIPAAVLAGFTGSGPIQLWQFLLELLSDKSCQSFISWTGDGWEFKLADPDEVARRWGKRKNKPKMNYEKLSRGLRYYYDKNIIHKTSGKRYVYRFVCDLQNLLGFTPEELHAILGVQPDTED
# Method in brief: as §1
# SPDEF = molecular target: T9, SPDEF (Homo sapiens, UniProt O95238 1-335); conditions: protein: recombinant; tags: N-terminal GST; dsDNA, one strand shown
# T9 sequence: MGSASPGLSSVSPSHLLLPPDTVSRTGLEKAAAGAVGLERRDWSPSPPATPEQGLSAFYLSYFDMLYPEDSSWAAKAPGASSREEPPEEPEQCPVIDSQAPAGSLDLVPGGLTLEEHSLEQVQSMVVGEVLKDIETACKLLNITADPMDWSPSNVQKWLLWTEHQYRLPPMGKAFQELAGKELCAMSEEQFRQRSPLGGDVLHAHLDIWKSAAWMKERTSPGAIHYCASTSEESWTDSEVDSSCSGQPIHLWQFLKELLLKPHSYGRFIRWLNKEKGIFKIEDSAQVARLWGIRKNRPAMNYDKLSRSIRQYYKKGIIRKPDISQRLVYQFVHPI
# Method in brief: as §1
# ETV7 = molecular target: T10, ETV7 (Homo sapiens, UniProt Q9Y603 1-341); conditions: protein: recombinant; tags: N-terminal GST; dsDNA, one strand shown
# T10 sequence: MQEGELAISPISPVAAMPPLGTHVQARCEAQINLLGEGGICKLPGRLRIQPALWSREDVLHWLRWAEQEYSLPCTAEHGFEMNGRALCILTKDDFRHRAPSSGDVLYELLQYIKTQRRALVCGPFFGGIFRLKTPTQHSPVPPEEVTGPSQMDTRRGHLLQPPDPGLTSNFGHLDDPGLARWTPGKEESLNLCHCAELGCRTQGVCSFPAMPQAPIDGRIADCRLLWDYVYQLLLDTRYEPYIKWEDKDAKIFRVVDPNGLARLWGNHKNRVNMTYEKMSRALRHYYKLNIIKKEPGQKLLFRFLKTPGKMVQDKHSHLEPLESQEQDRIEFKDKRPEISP
# Method in brief: as §1
# ELF5 = molecular target: T11, ELF5 (Homo sapiens, UniProt Q9UKW6-2 1-255); conditions: protein: recombinant; tags: N-terminal GST; dsDNA, one strand shown
# T11 sequence: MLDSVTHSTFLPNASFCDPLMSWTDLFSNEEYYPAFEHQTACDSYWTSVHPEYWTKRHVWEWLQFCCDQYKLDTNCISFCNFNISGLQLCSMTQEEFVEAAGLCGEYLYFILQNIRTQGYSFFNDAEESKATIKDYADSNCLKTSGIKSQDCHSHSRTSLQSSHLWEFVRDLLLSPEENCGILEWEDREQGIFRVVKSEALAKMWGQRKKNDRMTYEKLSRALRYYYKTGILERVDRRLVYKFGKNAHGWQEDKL
# Method in brief: as §1
# ETV3 = molecular target: T12, ETV3 (Homo sapiens, UniProt P41162-2 1-143); conditions: protein: recombinant; tags: N-terminal GST; dsDNA, one strand shown
# T12 sequence: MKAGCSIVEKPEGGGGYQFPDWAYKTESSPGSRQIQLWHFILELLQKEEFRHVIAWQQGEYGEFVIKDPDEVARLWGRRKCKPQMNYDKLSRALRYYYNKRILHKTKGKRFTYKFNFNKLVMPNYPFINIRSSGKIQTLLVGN
# Method in brief: as §1
# ETV6 = ETV6 (Homo sapiens, UniProt P41212 1-452); conditions: protein: recombinant; tags: N-terminal GST; dsDNA, one strand shown
# Method in brief: as §1
# CRX, sequence (O43186 whole entry): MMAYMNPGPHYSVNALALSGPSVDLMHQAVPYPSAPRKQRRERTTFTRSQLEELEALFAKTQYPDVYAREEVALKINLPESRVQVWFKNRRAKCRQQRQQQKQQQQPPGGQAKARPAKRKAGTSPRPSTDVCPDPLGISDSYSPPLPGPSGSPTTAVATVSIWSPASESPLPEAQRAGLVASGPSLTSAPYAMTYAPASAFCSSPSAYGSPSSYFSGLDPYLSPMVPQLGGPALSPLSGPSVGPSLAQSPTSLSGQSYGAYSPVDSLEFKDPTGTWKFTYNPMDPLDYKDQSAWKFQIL
# HSF1, sequence (Q00613 whole entry): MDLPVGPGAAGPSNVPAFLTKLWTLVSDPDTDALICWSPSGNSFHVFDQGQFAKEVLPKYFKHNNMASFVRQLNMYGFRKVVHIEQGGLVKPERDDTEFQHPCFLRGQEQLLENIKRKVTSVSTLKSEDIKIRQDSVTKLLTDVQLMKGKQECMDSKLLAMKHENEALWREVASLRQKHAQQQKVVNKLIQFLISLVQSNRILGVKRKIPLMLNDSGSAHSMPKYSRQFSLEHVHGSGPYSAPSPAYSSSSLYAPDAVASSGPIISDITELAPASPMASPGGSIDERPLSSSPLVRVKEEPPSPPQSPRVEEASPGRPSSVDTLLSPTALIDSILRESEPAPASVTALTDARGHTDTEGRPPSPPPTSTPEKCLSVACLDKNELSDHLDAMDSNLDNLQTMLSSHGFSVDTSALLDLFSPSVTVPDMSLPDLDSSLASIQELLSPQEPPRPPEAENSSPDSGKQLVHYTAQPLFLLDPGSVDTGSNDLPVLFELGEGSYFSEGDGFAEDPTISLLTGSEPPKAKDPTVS
# ETV1, sequence (P50549 whole entry): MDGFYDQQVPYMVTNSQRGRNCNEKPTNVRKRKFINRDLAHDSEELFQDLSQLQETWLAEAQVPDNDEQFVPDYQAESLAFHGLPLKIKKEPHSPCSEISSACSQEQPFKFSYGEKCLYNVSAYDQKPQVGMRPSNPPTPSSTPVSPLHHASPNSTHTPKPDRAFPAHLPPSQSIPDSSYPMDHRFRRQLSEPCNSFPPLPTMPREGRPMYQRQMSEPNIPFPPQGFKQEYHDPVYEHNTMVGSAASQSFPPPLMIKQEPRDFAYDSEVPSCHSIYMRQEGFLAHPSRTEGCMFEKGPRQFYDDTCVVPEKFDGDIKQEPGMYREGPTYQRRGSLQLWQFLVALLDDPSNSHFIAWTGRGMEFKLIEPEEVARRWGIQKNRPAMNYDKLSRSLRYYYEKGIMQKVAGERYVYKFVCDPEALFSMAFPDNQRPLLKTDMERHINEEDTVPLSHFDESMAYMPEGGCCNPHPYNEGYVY
# ETV6, sequence (P41212 whole entry): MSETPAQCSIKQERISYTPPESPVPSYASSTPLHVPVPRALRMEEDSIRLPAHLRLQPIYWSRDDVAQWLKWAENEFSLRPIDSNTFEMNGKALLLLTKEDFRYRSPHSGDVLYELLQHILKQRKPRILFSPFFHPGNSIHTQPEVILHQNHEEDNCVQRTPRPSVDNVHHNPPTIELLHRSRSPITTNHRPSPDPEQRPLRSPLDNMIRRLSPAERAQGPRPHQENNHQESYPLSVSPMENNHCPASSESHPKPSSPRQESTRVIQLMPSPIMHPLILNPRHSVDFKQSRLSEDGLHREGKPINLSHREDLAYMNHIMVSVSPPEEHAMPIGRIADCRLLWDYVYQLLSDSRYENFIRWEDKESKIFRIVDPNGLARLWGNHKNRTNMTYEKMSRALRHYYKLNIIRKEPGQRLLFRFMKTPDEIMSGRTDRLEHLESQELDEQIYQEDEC
# ELF4, sequence (Q99607 whole entry): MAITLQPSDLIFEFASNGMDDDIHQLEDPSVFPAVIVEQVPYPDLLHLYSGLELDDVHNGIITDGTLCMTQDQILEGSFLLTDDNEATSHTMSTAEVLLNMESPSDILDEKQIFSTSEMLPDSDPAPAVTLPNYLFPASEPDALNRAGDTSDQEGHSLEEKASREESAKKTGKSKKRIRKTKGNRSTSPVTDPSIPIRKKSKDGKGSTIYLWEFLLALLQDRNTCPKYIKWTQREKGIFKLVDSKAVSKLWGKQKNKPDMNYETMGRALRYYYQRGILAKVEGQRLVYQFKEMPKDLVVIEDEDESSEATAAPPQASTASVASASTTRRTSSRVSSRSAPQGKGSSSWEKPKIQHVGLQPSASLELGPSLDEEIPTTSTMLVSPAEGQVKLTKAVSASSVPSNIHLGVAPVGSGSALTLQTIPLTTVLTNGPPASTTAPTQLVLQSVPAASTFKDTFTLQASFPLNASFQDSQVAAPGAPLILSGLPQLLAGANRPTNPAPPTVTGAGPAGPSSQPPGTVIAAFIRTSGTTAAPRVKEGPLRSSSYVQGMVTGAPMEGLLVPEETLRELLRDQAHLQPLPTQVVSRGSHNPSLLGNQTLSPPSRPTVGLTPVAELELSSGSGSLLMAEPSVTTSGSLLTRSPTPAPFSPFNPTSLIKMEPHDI
# ETV5, sequence (P41161 whole entry): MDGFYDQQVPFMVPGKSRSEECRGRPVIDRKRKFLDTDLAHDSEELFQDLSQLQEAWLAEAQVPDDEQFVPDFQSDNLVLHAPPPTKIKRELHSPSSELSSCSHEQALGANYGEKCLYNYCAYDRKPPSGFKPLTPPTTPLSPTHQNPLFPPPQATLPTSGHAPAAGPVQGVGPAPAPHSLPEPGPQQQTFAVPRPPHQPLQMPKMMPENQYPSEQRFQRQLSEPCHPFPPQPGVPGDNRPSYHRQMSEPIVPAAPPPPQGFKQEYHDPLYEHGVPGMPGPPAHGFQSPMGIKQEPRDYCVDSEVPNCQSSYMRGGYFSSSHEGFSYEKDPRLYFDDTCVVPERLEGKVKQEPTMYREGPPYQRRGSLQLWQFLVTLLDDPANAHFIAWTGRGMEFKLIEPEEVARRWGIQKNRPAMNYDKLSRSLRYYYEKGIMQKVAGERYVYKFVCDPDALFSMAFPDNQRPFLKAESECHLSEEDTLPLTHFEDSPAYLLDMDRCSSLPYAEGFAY
sequence,measurement,setting,value
CAGCTT,binding signal,FEV,"1.2 fold enrichment (6-mer frequency, TF over GST control)"
same,binding signal,ETV5,"1.17 fold enrichment (6-mer frequency, TF over GST control)"
same,binding signal,HSF1,"1.43 fold enrichment (6-mer frequency, TF over GST control)"
same,binding signal,SPIC,"1.01 fold enrichment (6-mer frequency, TF over GST control)"
same,binding signal,ELF4,"1.19 fold enrichment (6-mer frequency, TF over GST control)"
same,binding signal,ELK4,"1.24 fold enrichment (6-mer frequency, TF over GST control)"
same,binding signal,ETV2,"1.36 fold enrichment (6-mer frequency, TF over GST control)"
same,binding signal,ELF3,"1.19 fold enrichment (6-mer frequency, TF over GST control)"
same,binding signal,CRX,"1.9 fold enrichment (6-mer frequency, TF over GST control)"
same,binding signal,ETV1,"1.16 fold enrichment (6-mer frequency, TF over GST control)"
same,binding signal,ERF,"1.28 fold enrichment (6-mer frequency, TF over GST control)"
same,binding signal,ETV3L,"1.2 fold enrichment (6-mer frequency, TF over GST control)"
same,binding signal,ETS2,"1.21 fold enrichment (6-mer frequency, TF over GST control)"
same,binding signal,SPDEF,"1.24 fold enrichment (6-mer frequency, TF over GST control)"
same,binding signal,ETV7,"1.15 fold enrichment (6-mer frequency, TF over GST control)"
same,binding signal,ELF5,"1.11 fold enrichment (6-mer frequency, TF over GST control)"
same,binding signal,ETV3,"1.21 fold enrichment (6-mer frequency, TF over GST control)"
same,binding signal,ETV6,"1.11 fold enrichment (6-mer frequency, TF over GST control)"
